# Assay results taken from PubChem BioAssay (NCATS).
# Where “and” joins values, the source holds several entries; their conditions need not be identical. Equal entries are not always repeated. A number with no mark means an inactive call. Inconclusive results are not listed. Calls of active or inactive are those of the source. Unless noted, calls follow the shape of the dose curve; as a rule, active = well fitted curve in the direction sought with a large enough effect; inconclusive = small, poorly fitted or top-dose-only effect, or another doubt; inactive = no such curve, though single readings can be large; an effect the other way counts as inactive or inconclusive.
# How the values were obtained:
# [1] = Cell Viability - BJ (AID 421; calls by dose curve;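 also: potency is read from the fitted curve at half-maximal effect; cells exposed to compound for 40 hours at 37 °C before readout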); conditions: BJ fibroblast viability, qHTS
# Outline: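 Cytotoxicity as drop in intracellular ATP (CellTiter-Glo, 20 min RT) after 40 hr compound exposure of BJ fibroblasts at 37 °C. Titrations scaled between DMSO and 100 uM tamoxifen, Hill-fitted for AC50.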
# [2] = Cell Viability - Hek293 (AID 427;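 active = compounds whose dose-response curve shows a full or clear partial loss of cell viability, called from curve shape rather than a numeric limit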;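 also: potency is read from the fitted curve at half-maximal effect; cells exposed to compound for 40 hours at 37 °C before reading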); conditions: qHTS
# Outline: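 Luminescent ATP content (CellTiter-Glo, 20 min at room temperature) was measured after a 40 hr, 37 °C compound exposure of HEK293 cells. AC50 values came from Hill-equation fits of qHTS concentration-response data normalized to DMSO and 100 uM tamoxifen.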
# [3] = Cell Viability - MRC5 (AID 434; calls by dose curve;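 also: potency is read from the fitted curve at half-maximal effect; potency reflects cytotoxicity seen as loss of intracellular ATP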); conditions: MRC5 lung fibroblast viability, qHTS
# Outline: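 MRC5 normal human lung fibroblasts (1500/well) were treated with compounds for 40 hr at 37 °C in complete medium, and viable cells were measured as intracellular ATP by CellTiter-Glo luminescence. AC50 came from Hill fits, normalized to DMSO and 100 uM tamoxifen.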
# [4] = Cell Viability - N2a (AID 540); conditions: N2a mouse neuroblastoma cell viability; activity change, negative = cytotoxicity: at 92.2 µM (top of the series); also: nearly all actives have a fitted effect of over 45% in size; also: potency is read from the fitted curve at half-maximal effect;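 as to activity change, negative = cytotoxicity: plate controls were DMSO alone for no effect and tamoxifen control for full effect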
# Outline: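 Luminescent ATP signal (CellTiter-Glo, 20 min at room temperature) served as the viability read-out after N2a cells were treated with compounds for 40 hours at 37 °C. Concentration-response data were fitted to the Hill equation for AC50.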
# [5] = Cell Viability - SH-SY5Y (AID 544); conditions: SH-SY5Y neuroblastoma cell viability; viability change, negative = cytotoxic: at 92.2 µM (top of the series); also: potency is read from the fitted curve at half-maximal effect; nearly all actives have a fitted effect of over 55% in size
# Outline: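 Luminescent ATP read-out (CellTiter-Glo) measures loss of viable SH-SY5Y neuroblastoma cells after 40 hr compound exposure at 37 °C. AC50 values derive from standard Hill modelling of qHTS concentration-response data.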
# [6] = Cell Viability - Renal Proximal Tubule (AID 545); conditions: renal proximal tubule cells viability; activity change, negative = cytotoxicity: at 91.7 µM (top of the series) unless noted; also: nearly all actives have a fitted effect of over 40% in size; also: potency is read from the fitted curve at half-maximal effect
# Outline: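 Rat renal proximal tubule primary cells, 1000/well, exposed to compounds for 40 hr at 37 °C in complete medium; cellular ATP read by CellTiter-Glo luminescence. AC50 from concentration-response fitted with standard Hill equation.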
# [7] = Cell Viability - Mesenchymal (AID 546); conditions: mesenchymal cells viability, qHTS; activity change, negative = cytotoxicity: at 91.7 µM (top of the series);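 also: cells exposed to compound for 40 hours before reading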; also: potency is read from the fitted curve at half-maximal effect
# Outline: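 Normal human renal glomerulus-derived kidney mesenchymal cells, 1000 per well in complete medium, were treated with compounds for 40 hr at 37 °C. Viability was read as intracellular ATP by CellTiter-Glo luminescence; AC50 values came from Hill-equation fits of qHTS concentration-response data.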
# [8] = Cellular Toxicity (caspase-3) HepG2 (AID 654); conditions: HepG2 caspase-3 activation, luminescence, 0% = DMSO only, 100% = tamoxifen; series mostly up to 92.2 µM;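 also: cells exposed to compound for 16 hours before reading; 0% = DMSO alone and 100% = caspase signal from 100 µM tamoxifen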
# Outline: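 Cells plated 5 hr at 37 °C, compound added, incubated 16 hr at 37 °C. Caspase-Glo 3/7 reagent followed, 20 min at room temperature, then luminescence read. Activation scored as signal increase; AC50 from Hill fit.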
# [9] = Cellular Toxicity (caspase-3) Renal Proximal Tubule (AID 667); conditions: renal proximal tubule cells; at 91.7 µM (top of the series) unless noted;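 also: cells exposed to compound for 16 hours at 37 °C before detection; 0% = DMSO basal and 100% = 10 µM staurosporine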
# Outline: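 Freshly isolated primary rat kidney proximal tubule cells, 1000/well, treated 16 hr at 37 °C, then Caspase-Glo 3/7 luminescence after 1 hr. Normalized to DMSO and 10 uM staurosporine; AC50 from Hill fit.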
# [10] = MultiTox-Fluor Cytotoxicity Assay - LYMP1-002 - Live Cells (AID 955); conditions: LYMP1-002 lymphoblastoid live-cell protease fluorescence viability; series mostly up to 46.1 µM; also: potency is read from the fitted curve at half-maximal effect; as to viability change, negative = cytotoxic: % is scaled to controls: 0 for no effect and ±100 for the full control effect
# Outline: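 Read-out is live-cell protease activity (cell-permeant GF-AFC substrate, fluorescence Ex/Em=405/510), where a decrease indicates acute toxicity. Human lymphoblastoid cells were treated 16 hours at 37 C in a concentration series, and AC50 values came from standard Hill modelling.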
# [11] = MultiTox-Fluor Cytotoxicity Assay - LYMP1-003 - Live Cells (AID 962); conditions: LYMP1-003 lymphoblastoid cells, MultiTox-Fluor live-cell protease fluorescence; series mostly up to 92.2 µM; also: potency is read from the fitted curve at half-maximal effect
# Outline: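 qHTS, 1536-well; 2500 cells/well LYMP1-003; 5 hr 37 C settle; cpd 16 hr 37 C; MultiTox-Fluor reagent 60 min RT; live-cell protease fluor. 405/510; Hill-fit AC50; tetraoctylammonium bromide pos. ctrl.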
# [12] = Cell Viability - LYMP2-008 (AID 980); conditions: LYMP2-008 lymphoblastoid cell viability, qHTS; series mostly up to 92.2 µM; also: nearly all actives have a fitted effect of over 60% in size; also: potency is read from the fitted curve at half-maximal effect;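 as to activity change, negative = cytotoxicity: cells exposed to compound for 24 h at 37 °C; % is scaled to controls: 0 for no effect and ±100 for the full control effect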
# Outline: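 qHTS, human lymphoblastoid line, 2500 cells/well; 5 hr preincubation, 24 hr compound, 37 C. CellTiter-Glo ATP luminescence. AC50 via Hill equation. Tetraoctylammonium bromide positive control.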
# [13] = target: Tumor necrosis factor (Homo sapiens) (UniProt P01375); assay: qHTS assay to identify small molecules that stimulate Tumor Necrosis Factor-alpha (TNF-alpha) secretion (AID 651757; active = well fitted curve in the direction sought with a large enough effect in the signal ratio; the % refers to the signal ratio; also: 0% is about no effect); conditions: Human cells, HTRF 665/615 ratio; series mostly up to 92.2 µM
# Outline: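 Read-out is HTRF, a TR-FRET sandwich of cryptate- and XL665-labeled anti-TNF-alpha antibodies detecting cytokine secreted by THP-1 cells. Cells had been incubated with test compounds at 37 C for 17 hrs beforehand.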
# [14] = qHTS assay for environmental chemicals that activate the Aryl hydrocarbon Receptor (AhR) signaling pathway (AID 651777); conditions: 1A2-DRE human hepatoma cells, luciferase, 24 h; activation: active compounds read high; also: % of control where 0% means no effect; nearly all actives have a fitted effect of over 15% in size
# Outline: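 Induction of CYP1A2 transcription through AhR is detected by luciferase in 1A2-DRE hepatoma cells. Compounds or DMSO act for 24 hr at 37 C before a 30 min One-Glo step at room temperature.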
# [15] = target: Peroxisome proliferator-activated receptor alpha (Homo sapiens) (UniProt Q07869); assay: qHTS assay for small molecule agonists of the peroxisome proliferator-activated receptor alpha (PPARalpha) signaling pathway (AID 651778); conditions: PathHunter PPARalpha complementation, chemiluminescence, 6 h; max response: active compounds read high; also: % of control where 0% means no effect
# Outline: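 Cells plated at 2,000/well and held overnight at 37 C, 5% CO2, then compound added by pin tool for 6 hr; after PathHunter detection reagent and 60 min at room temperature, chemiluminescence from enzyme complementation was read.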
# [16] = qHTS assay for small molecule agonists of the antioxidant response element (ARE) signaling pathway measured by Nrf2-dependant transcriptional activity - cell viability counter screen (AID 720653; active = well fitted curve in the direction sought with a large enough effect in the repeat runs; an effect the other way counts as inactive or inconclusive; also: potency is read from the fitted curve at half-maximal effect; as to max response: % is scaled to controls: 0 for no effect and ±100 for the full control effect); conditions: ARE-bla HepG2 viability, CellTiter-Glo ATP luminescence, 16 h; max response: active compounds read low
# Outline: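 ARE-bla HepG2 cells (2,000/well) rested 5 hrs at 37C/5% CO2, then exposed to compounds in DMSO for 16 hrs. Viability was read in the same wells as intracellular ATP by luminescence, 30 min at room temperature after reagent addition.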
# [17] = target: Glucocorticoid receptor (Homo sapiens) (UniProt P04150); assay: GR-GFP Redistribution (AID 450;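 active = compounds whose dose series gives a full or clear partial fitted curve of increased nuclear translocation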; also: potency is read from the fitted curve at half-maximal effect); conditions: U2OS GR-GFP nuclear translocation, laser cytometry, 2 h
# [18] = Validation screen for inhibitors of Lassa infection (AID 463096; calls by dose curve; also: % is scaled to controls: 0 for no effect and ±100 for the full control effect); conditions: Lassa virus infection, cell-based; series mostly up to 46.1 µM
# Chain of Glucocorticoid receptor (Homo sapiens) (P04150 whole entry, looked up): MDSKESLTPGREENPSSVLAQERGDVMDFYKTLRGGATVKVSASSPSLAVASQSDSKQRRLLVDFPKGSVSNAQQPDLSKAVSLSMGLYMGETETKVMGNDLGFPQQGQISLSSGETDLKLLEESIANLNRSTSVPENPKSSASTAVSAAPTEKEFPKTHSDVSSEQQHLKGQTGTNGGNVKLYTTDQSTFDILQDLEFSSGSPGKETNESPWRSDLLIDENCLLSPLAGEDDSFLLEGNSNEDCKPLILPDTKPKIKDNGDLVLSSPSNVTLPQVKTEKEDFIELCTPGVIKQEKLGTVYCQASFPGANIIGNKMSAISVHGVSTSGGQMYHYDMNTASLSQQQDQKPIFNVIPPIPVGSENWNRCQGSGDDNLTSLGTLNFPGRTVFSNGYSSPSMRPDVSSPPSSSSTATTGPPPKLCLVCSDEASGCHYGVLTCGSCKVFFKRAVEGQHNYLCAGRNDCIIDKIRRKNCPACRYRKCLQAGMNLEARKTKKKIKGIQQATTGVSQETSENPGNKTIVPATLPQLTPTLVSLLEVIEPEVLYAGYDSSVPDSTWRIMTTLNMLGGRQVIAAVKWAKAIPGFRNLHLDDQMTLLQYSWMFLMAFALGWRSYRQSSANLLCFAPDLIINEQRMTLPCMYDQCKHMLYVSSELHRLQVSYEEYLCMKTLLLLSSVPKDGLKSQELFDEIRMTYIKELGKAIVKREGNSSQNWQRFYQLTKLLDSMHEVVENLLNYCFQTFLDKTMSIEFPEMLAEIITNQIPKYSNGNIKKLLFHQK
# Chain of Tumor necrosis factor (Homo sapiens) (P01375 whole entry, looked up): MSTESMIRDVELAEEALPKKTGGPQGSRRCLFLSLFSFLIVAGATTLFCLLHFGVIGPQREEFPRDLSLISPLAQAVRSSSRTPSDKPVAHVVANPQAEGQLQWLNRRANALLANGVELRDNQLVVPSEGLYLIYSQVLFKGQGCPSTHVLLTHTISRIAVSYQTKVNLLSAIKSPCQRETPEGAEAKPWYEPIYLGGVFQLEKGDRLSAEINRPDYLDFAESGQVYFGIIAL
# Chain of Peroxisome proliferator-activated receptor alpha (Homo sapiens) (Q07869 whole entry, looked up): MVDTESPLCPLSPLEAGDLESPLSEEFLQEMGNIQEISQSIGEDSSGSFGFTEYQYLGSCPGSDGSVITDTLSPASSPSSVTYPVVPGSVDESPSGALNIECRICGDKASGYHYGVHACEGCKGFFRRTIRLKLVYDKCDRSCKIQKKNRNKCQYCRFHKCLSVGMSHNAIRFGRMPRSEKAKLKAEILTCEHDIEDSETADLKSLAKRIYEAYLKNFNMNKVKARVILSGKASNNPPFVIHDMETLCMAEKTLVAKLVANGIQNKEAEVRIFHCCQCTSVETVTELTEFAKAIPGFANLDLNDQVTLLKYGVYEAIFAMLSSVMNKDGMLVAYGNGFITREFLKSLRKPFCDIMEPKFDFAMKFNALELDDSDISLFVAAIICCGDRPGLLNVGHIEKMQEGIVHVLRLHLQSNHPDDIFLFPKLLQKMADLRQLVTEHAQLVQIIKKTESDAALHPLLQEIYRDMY
smiles,measurement,setting,value
Clc1ccc(C(c2ccc(Cl)cc2)C(Cl)Cl)cc1,Potency,[1],55 µM (active)
same,Potency,[2],45.4 µM (active)
same,Potency,[3],45.4 µM (active)
same,"activity change, negative = cytotoxicity",[4],-102% (active)
same,Potency,[5],31.6 µM (active)
same,"activity change, negative = cytotoxicity",[6],-88.1% (active)
same,Potency,[7],inactive
same,outcome,[8],inactive
same,caspase-3 activation,[9],152% (active)
same,Potency,[10],inactive
same,Potency,[11],inactive
same,Potency,[12],inactive
same,Potency,[13],inactive
same,activation,[14],0.923% and 0.102%
same,max response,[15],16.9%
same,max response,[16],-1.77% and -12.4%
O=[N+]([O-])c1ccccc1Cl,Potency,[1],> 92 µM
same,Potency,[2],> 92 µM
same,Potency,[3],> 92 µM
same,activation,[14],-0.478% and -0.511%
same,max response,[16],10.4% and -3.52%
C[C@@H]1CC[C@@]2(OC1)O[C@H]1[C@@H](O)[C@H]3[C@@H]4CC[C@H]5C[C@@H](O[C@@H]6O[C@H](CO)[C@H](O[C@@H]7O[C@H](CO)[C@@H](O)[C@H](O[C@@H]8OC[C@@H](O)[C@H](O)[C@H]8O)[C@H]7O[C@@H]7O[C@H](CO)[C@@H](O)[C@H](O[C@@H]8O[C@H](CO)[C@@H](O)[C@H](O)[C@H]8O)[C@H]7O)[C@H](O)[C@H]6O)[C@H](O)C[C@]5(C)[C@H]4CC[C@]3(C)[C@H]1[C@@H]2C,Potency,[1],19.9 µM (active)
same,Potency,[2],27.5 µM (active)
same,Potency,[3],24.4 µM (active)
same,Potency,[4],31.6 µM (active)
same,Potency,[5],15.8 µM (active)
same,Potency,[6],7.94 µM (active)
same,Potency,[7],31.6 µM (active)
same,outcome,[8],inactive
same,caspase-3 activation,[9],-2.38%
same,Potency,[10],3.98 µM (active)
same,Potency,[11],10 µM (active)
same,Potency,[12],20 µM (active)
same,Potency,[13],inactive
same,activation,[14],-9.71%
same,max response,[15],-5.72%
same,Potency,[16],17.8 µM (active)
C[C@H]1CC[C@@H]2[C@@H](C)C(=O)O[C@H]3O[C@@]4(C)CC[C@@H]1[C@]32OO4,Potency,[17],> 46 µM
COc1ccc2c(c1OC)C(=O)OC2C1c2c(cc3c(c2OC)OCO3)CCN1C (stereo not given),Potency,[18],inactive
C=C(C)[C@H]1[C@H]2OC(=O)[C@@H]1[C@]1(O)C[C@H]3O[C@]34C(=O)O[C@H]2[C@]14C,Potency,[17],> 46 µM
O=c1ccc2cc(O[C@@H]3O[C@@H](CO)[C@@H](O)[C@@H](O)[C@H]3O)c(O)cc2o1,Potency,[17],> 46 µM
Cc1ccc(OCC(O)C(C)NC(C)C)c2c1CCC2 (stereo not given),Potency,[18],inactive
Nc1nc(Nc2ccccc2)nc2c1ncn2[C@@H]1O[C@H](CO)[C@H](O)[C@H]1O,Potency,[18],inactive
COc1cc2c(cc1OC)C(c1ccccc1)CN(C)CC2 (stereo not given),Potency,[18],inactive
Oc1cc2c(cc1O)[C@H]1c3ccccc3CN[C@H]1CC2,Potency,[17],> 46 µM
C#C[C@]1(O)CC[C@H]2C3CCC4=Cc5oncc5CC4(C)C3CCC21C (stereo not given in full),Potency,[18],inactive
CNC(=O)[C@H]1O[C@@H](n2cnc3c(N)ncnc32)[C@H](O)[C@H]1O,Potency,[18],inactive
Nc1ccn([C@@H]2O[C@H](CO)[C@@H](O)[C@@H]2O)c(=O)n1,Potency,[18],inactive
CC(N)=NCCCC(N)C(=O)O (stereo not given),Potency,[18],inactive
Cc1ccccc1N1CCN(S(=O)(=O)C[C@]23CCC(CC2NC(=O)[C@@H](N)CCS(C)(=O)=O)C3(C)C)CC1 (stereo not given in full),Potency,[18],inactive
